Source: PubChem BioAssay (EPA / NIEHS)
The source made the active and inactive calls. The calls were made as follows: active = hit-call score of the fitted dose curve at least 0.9, where 1 is the maximum; inactive = score below 0.9.

Experiments:
Conditions in all cases: mRNA level, 48 h; actives raise or lower the signal
[1] = read-out: matrix metalloproteinase-10 (MMP10), MMP10 (gene 4319); assay: LTEA_HepaRG_MMP10: Life Technologies and Expression Analysis (LTEA) Assay for matrix metalloproteinase-10 (MMP10) using HepaRG (AID 2283517)
How it was run: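 Transcript levels come from Fluidigm qRT-PCR normalized to three housekeeping genes, with curves fitted bidirectionally against 0.5% DMSO. Human HepaRG cells were dosed for 48 hours at concentrations up to 100 uM.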

MYC, MYC (gene 4609) = assay: LTEA_HepaRG_MYC: Life Technologies and Expression Analysis (LTEA) Assay for MYC using HepaRG (AID 2283518)
How it was run: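 Expression changes were scored by TaqMan qRT-PCR with ACTB, GAPDH and POLR2A normalization. Cultures in serum-free induction medium received duplicate 8-point concentration series, highest 100 uM, for 48 h; DMSO (0.5%) served as baseline.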

[2] = read-out: matrix metalloproteinase-3 (MMP3), MMP3 (gene 4314); assay: LTEA_HepaRG_MMP3: Life Technologies and Expression Analysis (LTEA) Assay for matrix metalloproteinase-3 (MMP3) using HepaRG (AID 2283519)
How it was run: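 qRT-PCR read-out of MMP3 mRNA (normalised to three housekeeping genes) in HepaRG liver cells after 48 h chemical exposure; 8-point half-log series, top 100 uM, 0.5% DMSO vehicle. Bidirectional curve fitting against DMSO baseline.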

[3] = read-out: Paternally Expressed 10 (PEG10), PEG10 (gene 23089); assay: LTEA_HepaRG_PEG10: Life Technologies and Expression Analysis (LTEA) Assay for Paternally Expressed 10 (PEG10) using HepaRG (AID 2283520);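 as to AC50: PEG10 transcript by qRT-PCR normalised to ACTB GAPDH and POLR2A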
How it was run: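 qRT-PCR read-out: PEG10 mRNA normalised to three housekeeping genes, fitted bidirectionally against 0.5% DMSO vehicle. HepaRG cells received test chemicals for 48 h in serum-free induction medium, 8 points, top 100 uM, half-log steps.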

[4] = read-out: Nuclear factor NF-kappa-B p105 subunit (Homo sapiens) (UniProt P19838); assay: LTEA_HepaRG_NFKB1: Life Technologies and Expression Analysis (LTEA) Assay for Nuclear Factor Kappa B Subunit 1 (NFKB1) using HepaRG (AID 2283521);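 also: TaqMan qRT-PCR transcript normalised to ACTB GAPDH and POLR2A housekeeping genes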
How it was run: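 Differentiated human HepaRG cells in serum-free induction medium with 0.5% DMSO were exposed for 48 h to eight half-log concentrations, top 100 uM, in duplicate. NFKB1 mRNA measured by Fluidigm TaqMan qRT-PCR, normalised to ACTB, GAPDH and POLR2A; bidirectional fit versus DMSO.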

[5] = read-out: Protein phosphatase 2A (PPP2R4), PTPA (gene 5524); assay: LTEA_HepaRG_PPP2R4: Life Technologies and Expression Analysis (LTEA) Assay for Protein phosphatase 2A (PPP2R4) using HepaRG (AID 2283522)
How it was run: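 HepaRG, 48 h exposure, 8-pt half-log series from 100 uM, 0.5% DMSO vehicle, duplicates. Readout: PPP2R4 mRNA, Fluidigm qRT-PCR, housekeeping-normalized. Bidirectional curve fit vs DMSO baseline.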

[6] = read-out: Phosphatase and tensin (PTEN), PTEN (gene 5728); assay: LTEA_HepaRG_PTEN: Life Technologies and Expression Analysis (LTEA) Assay for Phosphatase and tensin (PTEN) using HepaRG (AID 2283523)
How it was run: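 HepaRG, 48 h exposure, 8-pt half-log series from 100 uM top, 0.5% DMSO vehicle, duplicates. Readout: Fluidigm qRT-PCR of PTEN transcript; housekeeping normalization (ACTB, GAPDH, POLR2A). Gain or loss fitted relative to DMSO baseline.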

[7] = read-out: solute carrier (SLC22A1), SLC22A1 (gene 6580); assay: LTEA_HepaRG_SLC22A1: Life Technologies and Expression Analysis (LTEA) Assay for solute carrier (SLC22A1) using HepaRG (AID 2283524)
How it was run: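 qRT-PCR readout (TaqMan, Fluidigm arrays) of SLC22A1 transcript, normalized to three housekeeping genes; bidirectional curve fit relative to 0.5% DMSO vehicle. Differentiated human HepaRG cells, 48 h chemical exposure, top concentration 100 uM, half-log steps, eight points.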

[8] = read-out: Pyruvate Dehydrogenase Kinase 4 (PDK4), PDK4 (gene 5166); assay: LTEA_HepaRG_PDK4: Life Technologies and Expression Analysis (LTEA) Assay for Pyruvate Dehydrogenase Kinase 4 (PDK4) using HepaRG (AID 2283525)
How it was run: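 HepaRG (human liver line), 48 h chemical exposure, 8-pt half-log CRC top 100 uM, 0.5% DMSO vehicle, duplicates. Readout: TaqMan qRT-PCR of PDK4 mRNA, housekeeping-normalized; gain/loss fit relative to DMSO baseline.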

[9] = read-out: NAD(P)H dehydrogenase [quinone] 1 (NQO1), NQO1 (gene 1728); assay: LTEA_HepaRG_NQO1: Life Technologies and Expression Analysis (LTEA) Assay for NAD(P)H dehydrogenase [quinone] 1 (NQO1) using HepaRG (AID 2283526)
How it was run: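 qRT-PCR read-out (Fluidigm TaqMan), normalized to three housekeeping genes, after 48 h chemical exposure of HepaRG cells. Concentrations: eight points, top 100 uM, half-log steps, 0.5% DMSO vehicle. Gain or loss of signal fitted relative to DMSO.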

[10] = read-out: Nuclear factor erythroid 2-related factor 2 (Homo sapiens) (UniProt Q16236); assay: LTEA_HepaRG_NFE2L2: Life Technologies and Expression Analysis (LTEA) Assay for Nuclear factor erythroid 2-related factor 2 (NFE2L2) Transcription Factor using HepaRG (AID 2283527)
How it was run: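 HepaRG, 48 h dosing, 8-pt half-log series from 100 uM in 0.5% DMSO, duplicates. Read-out: NFE2L2 mRNA by qRT-PCR (ACTB/GAPDH/POLR2A normalization). Bidirectional curve fit vs DMSO baseline.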

[11] = read-out: succinate dehydrogenase complex iron sulfur subunit B (SDHB), SDHB (gene 6390); assay: LTEA_HepaRG_SDHB: Life Technologies and Expression Analysis (LTEA) Assay for succinate dehydrogenase complex iron sulfur subunit B (SDHB) using HepaRG (AID 2283528)
How it was run: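 HepaRG cells (~100,000/well, plated 48 h) exposed in duplicate for 48 h in serum-free induction medium to 8-point half-log series from 100 uM in 0.5% DMSO; mRNA by qRT-PCR normalised to ACTB, GAPDH, POLR2A; bidirectional fit versus DMSO.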

[12] = read-out: Signal transducer and activator of transcription 3 (Homo sapiens) (UniProt P40763); assay: LTEA_HepaRG_STAT3: Life Technologies and Expression Analysis (LTEA) Assay for Signal transducer and activator of transcription (STAT3) using HepaRG (AID 2283529)
How it was run: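 HepaRG, 48 h exposure, 8-pt half-log series (top 100 uM), 0.5% DMSO vehicle, duplicates. Readout: STAT3 transcript by Fluidigm qRT-PCR, housekeeping-normalized; bidirectional fit vs DMSO baseline.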

[13] = read-out: solute carrier (SLCO1B1), SLCO1B1 (gene 10599); assay: LTEA_HepaRG_SLCO1B1: Life Technologies and Expression Analysis (LTEA) Assay for solute carrier (SLCO1B1) using HepaRG (AID 2283530)
How it was run: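 Human HepaRG cultures treated for 48 h with an eight-concentration half-log series topping at 100 uM; SLCO1B1 measured by qRT-PCR and fitted bidirectionally relative to DMSO.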

[14] = read-out: sulfotransferase 2A1 (SULT2A1), SULT2A1 (gene 6822); assay: LTEA_HepaRG_SULT2A1: Life Technologies and Expression Analysis (LTEA) Assay for sulfotransferase 2A1 (SULT2A1) using HepaRG (AID 2283531)
How it was run: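 Gene-expression endpoint in a human liver cell line: SULT2A1 mRNA change after 48 h chemical treatment, curves fitted in both directions relative to 0.5% DMSO vehicle. Concentrations spanned eight half-log steps from 100 uM.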

[15] = read-out: Transforming Growth Factor (TGFA), TGFA (gene 7039); assay: LTEA_HepaRG_TGFA: Life Technologies and Expression Analysis (LTEA) Assay for Transforming Growth Factor (TGFA) using HepaRG (AID 2283532)
How it was run: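 qRT-PCR read-out of TGFA transcript, normalized to three housekeeping genes, fitted bidirectionally against 0.5% DMSO baseline. Human HepaRG cultures received chemicals for 48 h at eight half-log concentrations, top 100 uM.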

[16] = read-out: Transforming Growth Factor (TGFB1), TGFB1 (gene 7040); assay: LTEA_HepaRG_TGFB1: Life Technologies and Expression Analysis (LTEA) Assay for Transforming Growth Factor (TGFB1) Transporter using HepaRG (AID 2283533)
How it was run: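 Eight-point concentration-response (max 100 uM, half-log) in HepaRG under serum-free induction conditions, 48 h. TGFB1 mRNA by qRT-PCR, housekeeping-normalized.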

TIMP1, TIMP1 (gene 7076) = assay: LTEA_HepaRG_TIMP1: Life Technologies and Expression Analysis (LTEA) Assay for TIMP1 using HepaRG (AID 2283534)
How it was run: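 TIMP1 induction or repression in HepaRG cells after 48 h chemical exposure (eight concentrations, highest 100 uM), assessed by normalized qRT-PCR with bidirectional fitting to DMSO controls.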

[17] = read-out: Tumor necrosis factor receptor 1 (TNFRSF1A), TNFRSF1A (gene 7132); assay: LTEA_HepaRG_TNFRSF1A: Life Technologies and Expression Analysis (LTEA) Assay for Tumor necrosis factor receptor 1 (TNFRSF1A) using HepaRG (AID 2283535)
How it was run: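 Assay uses 48 h chemical treatment of differentiated HepaRG monolayers, tested in duplicate at eight concentrations from 100 uM downward in 0.5% DMSO. mRNA is normalized to ACTB, GAPDH and POLR2A, with induction or suppression fitted relative to vehicle.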

[18] = read-out: Thyroid Hormone Responsive (THRSP), THRSP (gene 7069); assay: LTEA_HepaRG_THRSP: Life Technologies and Expression Analysis (LTEA) Assay for Thyroid Hormone Responsive (THRSP) using HepaRG (AID 2283536)
How it was run: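 qRT-PCR read-out (Fluidigm TaqMan), housekeeping-normalized (ACTB/GAPDH/POLR2A). HepaRG, 48 h chemical exposure, 8-pt half-log series from 100 uM in 0.5% DMSO, duplicates. Bidirectional curve fit vs 0.5% DMSO baseline.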

Measured: AC50

Sequence of Nuclear factor NF-kappa-B p105 subunit (Homo sapiens) (P19838 whole entry, looked up): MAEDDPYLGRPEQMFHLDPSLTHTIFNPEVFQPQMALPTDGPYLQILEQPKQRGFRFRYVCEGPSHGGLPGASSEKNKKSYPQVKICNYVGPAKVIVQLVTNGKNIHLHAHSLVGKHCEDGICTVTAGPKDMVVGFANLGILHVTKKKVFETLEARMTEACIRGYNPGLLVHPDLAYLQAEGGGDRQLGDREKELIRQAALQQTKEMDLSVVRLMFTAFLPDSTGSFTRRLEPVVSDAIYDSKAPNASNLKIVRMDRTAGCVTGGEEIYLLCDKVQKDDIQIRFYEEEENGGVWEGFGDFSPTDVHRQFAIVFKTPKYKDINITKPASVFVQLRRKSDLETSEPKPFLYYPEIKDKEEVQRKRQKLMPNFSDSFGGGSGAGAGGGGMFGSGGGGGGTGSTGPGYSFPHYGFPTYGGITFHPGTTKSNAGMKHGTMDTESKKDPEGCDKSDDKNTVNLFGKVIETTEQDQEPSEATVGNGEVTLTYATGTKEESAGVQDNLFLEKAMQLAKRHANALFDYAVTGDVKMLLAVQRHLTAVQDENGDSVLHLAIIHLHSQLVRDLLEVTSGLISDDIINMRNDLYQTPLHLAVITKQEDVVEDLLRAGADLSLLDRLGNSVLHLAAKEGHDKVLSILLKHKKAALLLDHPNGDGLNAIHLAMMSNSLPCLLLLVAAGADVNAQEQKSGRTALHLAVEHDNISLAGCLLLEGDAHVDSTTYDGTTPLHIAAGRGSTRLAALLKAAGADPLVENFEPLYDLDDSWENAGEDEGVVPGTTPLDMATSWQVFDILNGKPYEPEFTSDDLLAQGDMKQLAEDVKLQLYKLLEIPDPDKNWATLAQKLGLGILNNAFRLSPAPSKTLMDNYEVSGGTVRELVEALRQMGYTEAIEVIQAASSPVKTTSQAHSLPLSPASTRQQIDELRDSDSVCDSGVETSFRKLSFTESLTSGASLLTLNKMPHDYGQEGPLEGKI
Sequence of Nuclear factor erythroid 2-related factor 2 (Homo sapiens) (Q16236 whole entry, looked up): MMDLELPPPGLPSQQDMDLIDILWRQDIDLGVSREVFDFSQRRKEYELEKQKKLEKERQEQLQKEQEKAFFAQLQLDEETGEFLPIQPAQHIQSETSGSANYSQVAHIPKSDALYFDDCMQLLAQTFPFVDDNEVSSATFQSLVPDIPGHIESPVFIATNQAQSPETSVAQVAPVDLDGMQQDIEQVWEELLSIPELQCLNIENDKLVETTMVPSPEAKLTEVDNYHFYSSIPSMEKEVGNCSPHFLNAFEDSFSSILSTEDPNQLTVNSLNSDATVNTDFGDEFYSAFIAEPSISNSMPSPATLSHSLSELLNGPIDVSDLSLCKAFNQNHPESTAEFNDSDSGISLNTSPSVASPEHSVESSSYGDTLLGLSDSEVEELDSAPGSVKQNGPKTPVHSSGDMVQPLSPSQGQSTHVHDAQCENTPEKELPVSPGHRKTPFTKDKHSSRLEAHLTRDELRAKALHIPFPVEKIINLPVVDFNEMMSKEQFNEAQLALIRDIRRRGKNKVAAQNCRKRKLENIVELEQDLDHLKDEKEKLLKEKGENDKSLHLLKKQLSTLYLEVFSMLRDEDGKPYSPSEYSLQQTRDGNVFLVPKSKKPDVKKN
Sequence of Signal transducer and activator of transcription 3 (Homo sapiens) (P40763 whole entry, looked up): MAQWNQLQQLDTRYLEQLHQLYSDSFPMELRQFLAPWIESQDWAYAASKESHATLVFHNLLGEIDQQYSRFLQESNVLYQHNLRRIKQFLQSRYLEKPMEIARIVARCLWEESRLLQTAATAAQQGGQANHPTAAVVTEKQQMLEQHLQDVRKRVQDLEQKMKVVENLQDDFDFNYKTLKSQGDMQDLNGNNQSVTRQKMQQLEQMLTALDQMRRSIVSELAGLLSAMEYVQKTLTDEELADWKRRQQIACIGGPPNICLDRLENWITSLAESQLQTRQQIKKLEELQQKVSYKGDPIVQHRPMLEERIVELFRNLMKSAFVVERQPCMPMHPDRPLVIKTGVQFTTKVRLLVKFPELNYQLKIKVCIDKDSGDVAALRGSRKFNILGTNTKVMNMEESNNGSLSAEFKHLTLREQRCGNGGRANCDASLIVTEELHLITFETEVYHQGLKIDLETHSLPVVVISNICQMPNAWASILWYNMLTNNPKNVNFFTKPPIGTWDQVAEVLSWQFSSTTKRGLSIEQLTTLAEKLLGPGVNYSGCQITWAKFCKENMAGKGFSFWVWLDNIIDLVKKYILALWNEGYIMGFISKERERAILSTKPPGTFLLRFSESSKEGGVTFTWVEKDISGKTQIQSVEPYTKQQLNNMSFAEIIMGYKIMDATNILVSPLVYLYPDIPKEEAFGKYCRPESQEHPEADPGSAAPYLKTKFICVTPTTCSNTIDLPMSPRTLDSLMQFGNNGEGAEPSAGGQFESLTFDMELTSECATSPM

Fc1ccccc1[C@@H](F)COC1CCC(Nc2ncnc3[nH]ncc23)CC1 (stereo not given in full)
inactive: [4] | [5] | [6] | [11] | [16] | TIMP1, TIMP1 (gene 7076) | [17] | [18]
active: [1] 64.7 µM | MYC, MYC (gene 4609) 34 µM | [2] 50 µM | [3] 35.8 µM | [7] 55.8 µM | [8] 11.7 µM | [9] 26.5 µM | [10] 88.8 µM | [12] 8.85 µM | [13] 71.7 µM | [14] 65.7 µM | [15] 50 µM

Cc1ccc(O)cc1
inactive: [1] | MYC, MYC (gene 4609) | [2] | [3] | [4] | [5] | [6] | [7] | [8] | [9] | [10] | [11] | [12] | [13] | [14] | [15] | [16] | TIMP1, TIMP1 (gene 7076) | [17] | [18]

O=C(NS(=O)(=O)/C=C/c1ccccc1)c1ccc(F)cc1Cl
inactive: [1] | MYC, MYC (gene 4609) | [2] | [4] | [5] | [6] | [7] | [9] | [10] | [11] | [12] | [13] | [14] | [15] | [16] | TIMP1, TIMP1 (gene 7076) | [17]
active: [3] 21.3 µM | [8] 26.4 µM | [18] 0.502 µM

O=C(O)c1cccc(Oc2ccccc2)c1
active: [8] 50 µM
inactive: [1] | MYC, MYC (gene 4609) | [2] | [3] | [4] | [5] | [6] | [7] | [9] | [10] | [11] | [12] | [13] | [14] | [15] | [16] | TIMP1, TIMP1 (gene 7076) | [17] | [18]

Clc1nc(Cl)c(Cl)c(Cl)c1Cl
inactive: [1] | MYC, MYC (gene 4609) | [2] | [3] | [4] | [5] | [6] | [7] | [8] | [9] | [10] | [11] | [12] | [13] | [14] | [15] | [16] | TIMP1, TIMP1 (gene 7076) | [17] | [18]

COC(=O)c1ccccc1O
inactive: [1] | MYC, MYC (gene 4609) | [2] | [3] | [4] | [5] | [6] | [7] | [8] | [9] | [10] | [11] | [12] | [13] | [14] | [15] | [16] | TIMP1, TIMP1 (gene 7076) | [17] | [18]
